# Results published in PubChem BioAssay.
# Results filed as inconclusive are left out. Active and inactive are the calls of the source. Unless noted, how the calls were made is not given here.
# Key:
# [1] = kinase inhibitors against Plasmodium liver-stage infection, cell-based, known kinase inhibitor set, luminescence, hepatoma host viability (AID 624392); settings: Plasmodium liver stage in hepatoma cells, luciferase luminescence, concentration not given here; liver cell % of control: measured here: host liver cell viability; parasite % of control: stronger effect = lower value;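 further: infected cells incubated roughly two days before readout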
# [2] = modulators of glucocorticoid suppression of NF-kB, cell-based, luciferase, IL-1B stimulus, dexamethasone (AID 624486); settings: NF-kB luciferase reporter, IL-1B + dexamethasone, luminescence; percent of negative control (+Dex): actives lie on both sides, concentration not given here; z-score: measured here: IL-1B alone, no Dex;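 on percent of negative control (+Dex): 100% = mean signal of vehicle control wells on the plate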
# [3] = target: Cellular tumor antigen p53 (Homo sapiens) (UniProt P04637); test: kinase inhibitors altering GFP-p53 stability in HPV16-positive cells, imaging, known kinase inhibitor set, EGFP/DsRed ratio (AID 1053116); settings: stronger effect = higher value; EGFP object count: measured here: GFP-p53 positive objects count;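 further: cells exposed to compounds for 24 h at 37 °C before reading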
# Sequence of Cellular tumor antigen p53 (Homo sapiens) (P04637 whole entry, looked up): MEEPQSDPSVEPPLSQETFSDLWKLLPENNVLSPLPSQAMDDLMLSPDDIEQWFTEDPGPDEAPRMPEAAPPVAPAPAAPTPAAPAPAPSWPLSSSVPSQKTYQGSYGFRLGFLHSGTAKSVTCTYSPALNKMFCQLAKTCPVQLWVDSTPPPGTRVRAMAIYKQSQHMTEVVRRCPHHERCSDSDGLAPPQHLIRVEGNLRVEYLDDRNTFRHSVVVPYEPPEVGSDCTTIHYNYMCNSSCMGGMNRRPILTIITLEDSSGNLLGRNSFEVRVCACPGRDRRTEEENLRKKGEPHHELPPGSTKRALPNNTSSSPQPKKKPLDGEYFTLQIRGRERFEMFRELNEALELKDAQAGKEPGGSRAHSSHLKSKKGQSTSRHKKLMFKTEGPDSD
# [4] = IRF3 reporter activation in THP-1 macrophages, cell-based, PMA-stimulated THP-1, luminescence (AID 1053176); settings: PMA-differentiated THP-1, IRF3 reporter luminescence; stronger effect = higher value
# [5] = kinase inhibitors altering Pseudomonas killing of worms, whole organism (AID 651566);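 further: tested at 14 µM; sign flipped so higher z means a lower ratio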; settings: C. elegans killed by P. aeruginosa, survival ratio
# [6] = activators of macrophage pro-inflammatory response, cell-based, murine, luminescence (AID 652131); settings: murine macrophage pro-inflammatory reporter, stronger effect = higher value
# [7] = survival rescue of mitochondrial mutant cells in low glucose, primary screen, MELAS cybrids, Rieske KO mouse fibroblasts, CellTiter-Glo (AID 1508586;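 active means mean z-score across replicates of 1.96 or higher in either the MELAS or the Rieske mutant cell line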;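 further: z relative to plate mean and SD of compound and empty wells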)
# [8] = test system: Aerobactin synthetase IucA (Klebsiella pneumoniae); test: IucA aerobactin synthetase inhibitors, biochemical, Tocris library, absorbance (AID 1345561); settings: purified IucA enzyme assay, absorbance (OD) read-out; stronger effect = lower value;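 tested at 8 µM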;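 further: 100% = enzyme without compound and 0% = no enzyme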
# [9] = growth inhibition of DIPG glioma cells, dose response, cell-based, SU-DIPG-XVII, MIPE5.0, CellTiter-Glo, qHTS (AID 1347060; cut-off not given, nearly all actives have AC50 up to about 26 µM;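 further: cells exposed to compound for 48 hours before viability readout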); settings: SU-DIPG-XVII viability, CellTiter-Glo ATP luminescence
# [10] = growth inhibition of DIPG glioma cells, dose response, cell-based, JHH-DIPG-1, MIPE4.0, CellTiter-Glo, qHTS (AID 1347062; cut-off not given, nearly all actives have AC50 up to about 27 µM;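 further: cells exposed to compound for two days before readout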); settings: JHH-DIPG-1 viability, CellTiter-Glo ATP luminescence
# [11] = growth inhibition of DIPG glioma cells, dose response, cell-based, SU-DIPG-IV, MIPE4.0, CellTiter-Glo, qHTS (AID 1347063; cut-off not given, nearly all actives have AC50 up to about 30 µM;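 further: compound exposure lasted 48 hours before the viability readout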); settings: SU-DIPG-IV viability, CellTiter-Glo ATP luminescence
# [12] = viability loss in pontine glioma line – cell-based, SU-DIPG-XXV, MIPE5.0, CellTiter-Glo, qHTS, dose response (AID 1347065; cut-off not given, nearly all actives have AC50 up to about 26 µM;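 further: cells exposed to compound for 48 hours before ATP readout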); settings: CellTiter-Glo ATP luminescence
# [13] = sensitizers of A549 cells to miR-34 induction, primary screen, imaging, A549 dox-inducible miR-34, nuclei and caspase counts (AID 1347080;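 active means compounds whose cell count with miR-34 switched on is under 0.7 times the count with it off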); settings: A549 miR-34 inducible, Hoechst nuclei count, 48 h
# [14] = viability rescue of complex I mutant cybrids, primary screen, cell-based, galactose medium, ATP luminescence (AID 1645843;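 active means z-score of at least 1.8 in each of two replicates, scored against plate mean and spread of sample wells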;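 further: positive z means more ATP and so rescue of galactose-driven cybrid death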); settings: complex I mutant cybrid cells, 72 h, stronger effect = higher value
# [15] = stimulators of nuclear beta-catenin in C2C12, primary screen, imaging, WNT3A-conditioned medium, mouse C2C12, NPC library (AID 1117326; in the data active means nuclear beta-catenin stimulation mostly above about 4.2%, no sharp cut-off; inactive means mostly below about 10%); settings: stronger effect = higher value
# [16] = stimulators of insulin release from INS-1E, primary screen, cell-based, 5 mM glucose, NPC library (AID 1117329;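 active means compound raises insulin release from rat beta cells at 5 mM glucose, no numeric limit stated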); settings: rat INS-1E insulin secretion, at 10 µM, stronger effect = higher value
# [17] = growth inhibition of GSK3B-pretreated HCT116 cells – cell-based, CellTiter-Glo, 0.2 to 20 µM (AID 1117336;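 active means compounds lowering colon cancer cell viability after pretreatment blocking the GSK3B kinase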); settings: HCT116 viability after GSK3B inhibitor, at 20 µM, stronger effect = higher value
# [18] = inhibition of endothelial tube formation, primary screen, imaging, VEGF stimulated, CD31 staining, tube area, NPC library (AID 1117340;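 active means compound that reduces growth-factor-driven endothelial tube area in a mixed cell culture, no cutoff stated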); settings: VEGF-stimulated ADSC/ECFC co-culture, at 10 µM, stronger effect = higher value
# [19] = glucagon-like peptide 1 release enhancers, primary assay, NCI-H716 cell line, NPC library (AID 1117341;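 active means compound raises GLP1 secretion from the human gut endocrine cells, with no numeric limit stated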); settings: NCI-H716 cells, at 10 µM, stronger effect = higher value
# [20] = HCT116 colon cancer cell growth inhibition, primary screen, CellTiter-Glo luminescence, NPC library (AID 1117342;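 active means compounds that lower survival of HCT116 colon cancer cells in the luminescence readout, no numeric limit stated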); settings: at 20 µM (top of the series)
# [21] = CellTiter-Glo luminescent readout of SW480 viability loss, NPC library primary (AID 1117343;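 active means compounds that lower viability of the colon cancer cells in the luminescence readout, with no numeric limit stated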); settings: CellTiter-Glo luminescence; at 20 µM (top of the series)
# [22] = decreased DLD-1 cellular survival, CellTiter-Glo luminescent readout, NPC compound collection, primary HTS (AID 1117346;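 active means compounds that lower survival of DLD-1 colon cancer cells in the luminescence readout, no cutoff given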); settings: DLD-1 viability, CellTiter-Glo luminescence; at 20 µM (top of the series)
# [23] = MELAS cybrid survival, CellTiter-Glo 48 h, stronger effect = higher value
# [24] = Rieske KO mouse fibroblast survival, CellTiter-Glo 72 h
smiles,measurement,setting,value
CCNC(=O)C1CCCN2C(=O)CCC(NC(=O)C(Cc3ccc(OP(=O)(O)O)cc3)NC(C)=O)C(=O)N12 (configuration not stated),liver cell % of control,[1],95%
same,parasite % of control,[1],44.7% (inactive)
same,percent of negative control (+Dex),[2],102% (inactive)
same,z-score,[2],0.145
same,EGFP object count,[3],6
same,EGFP/DsRed ratio,[3],0.215 (inactive)
same,fraction signal,[4],-0.0005 (inactive)
CS(=O)(=O)N1CCC(n2c(=O)c(Oc3ccc(F)cc3F)cc3cnc(NC4CCOCC4)nc32)CC1,liver cell % of control,[1],112%
same,parasite % of control,[1],64.5% (inactive)
same,percent of negative control (+Dex),[2],95% (inactive)
same,z-score,[2],-0.51
same,EGFP object count,[3],2
same,EGFP/DsRed ratio,[3],0.107 (inactive)
same,fraction signal,[4],0.0035 (inactive)
Fc1ccc(-c2ncn(C3CCNCC3)c2-c2ccnc(Oc3cccc(F)c3)n2)cc1,liver cell % of control,[1],80.2%
same,parasite % of control,[1],175% (inactive)
same,percent of negative control (+Dex),[2],111% (inactive)
same,z-score,[2],0.615
same,z-score,[5],-0.555 (inactive)
same,z-score,[6],-0.299 (inactive)
same,fraction signal,[4],-0.0075 (inactive)
same,z-score,[7]; [23],-0.13 (inactive)
same,z-score,[7]; [24],-0.344
Cc1ccc2c(c1)c(C1=C(c3cn(C)c4ccccc34)C(=O)NC1=O)cn2C,liver cell % of control,[1],83%
same,parasite % of control,[1],41.7% (inactive)
same,percent of negative control (+Dex),[2],102% (inactive)
same,z-score,[2],-1.36
same,EGFP object count,[3],174
same,EGFP/DsRed ratio,[3],0.907 (active)
same,fraction signal,[4],-0.003 (inactive)
COc1cc2ncn(-c3cc(OCc4ccccc4C(F)(F)F)c(C(N)=O)s3)c2cc1OC,percent of negative control (+Dex),[2],103% (inactive)
same,z-score,[2],-0.44
same,z-score,[5],0.57 (inactive)
same,z-score,[6],-0.405 (inactive)
same,fraction signal,[4],0.0355 (inactive)
same,remaining activity,[8],94.3% (inactive)
same,AC50,[9],1.48 µM (active)
same,AC50,[10],5.9 µM (active)
same,AC50,[11],14.8 µM (active)
same,AC50,[12],1.05 µM (active)
same,fold change,"[13]; stronger effect = lower value, cell number ratio, induced over uninduced",1.05 (inactive)
same,fold change,[13]; measured here: relative caspase fold change +Dox/-Dox,1.26
same,cell count,"[13]; measured here: total cells with miR-34 induction, stronger effect = lower value",1110
same,cell count,[13]; measured here: total cells without miR-34 induction,1060
same,z-score,[7]; [23],-0.422 (inactive)
same,z-score,[7]; [24],-0.574
same,z-score,[14],-0.495 (inactive)
Cn1cc(C2=C(c3cn(CCSC(=N)N)c4ccccc34)C(=O)NC2=O)c2ccccc21,liver cell % of control,[1],92.2%
same,parasite % of control,[1],26.4% (inactive)
same,percent of negative control (+Dex),[2],96.5% (inactive)
same,z-score,[2],0.445
same,EGFP object count,[3],2.5
same,EGFP/DsRed ratio,[3],0.00335 (inactive)
same,fraction signal,[4],-0.018 (inactive)
Cn1cc(C2=C(c3cn(CCO)c4ccccc34)C(=O)NC2=O)c2ccccc21,liver cell % of control,[1],89.7%
same,parasite % of control,[1],54.6% (inactive)
same,percent of negative control (+Dex),[2],124% (inactive)
same,z-score,[2],-1.11
same,EGFP object count,[3],25
same,EGFP/DsRed ratio,[3],0.285 (inactive)
same,fraction signal,[4],-0.0245 (inactive)
CS(=O)(=O)c1ccc(Oc2nccc(-c3c(-c4ccc(F)cc4)ncn3C3CCNCC3)n2)cc1,liver cell % of control,[1],78.7%
same,parasite % of control,[1],128% (inactive)
same,percent of negative control (+Dex),[2],92% (inactive)
same,z-score,[2],0.015
same,z-score,[5],-0.505 (inactive)
same,z-score,[6],-0.16 (inactive)
same,fraction signal,[4],-0.008 (inactive)
same,z-score,[7]; [23],-0.0537 (inactive)
same,z-score,[7]; [24],-0.376
NC(=O)CCc1ccccc1Oc1nccc(-c2c(-c3ccc(F)cc3)ncn2C2CCNCC2)n1,liver cell % of control,[1],91.6%
same,parasite % of control,[1],151% (inactive)
same,percent of negative control (+Dex),[2],95.5% (inactive)
same,z-score,[2],0.275
same,z-score,[5],0.875 (inactive)
same,z-score,[6],0.861 (inactive)
same,fraction signal,[4],-0.0055 (inactive)
same,z-score,[7]; [23],-0.2 (inactive)
same,z-score,[7]; [24],-0.462
O=C(O)[C@@H]1C(=CCO)O[C@@H]2CC(=O)N12,nuclear beta-catenin stimulation,[15]; at 10 µM,1.3% (inactive)
same,nuclear beta-catenin stimulation,"[15]; stimulation, at 2 µM",0.6%
same,insulin secretion stimulation,[16],2.2% (inactive)
same,viability decrease,[17],16.4% (inactive)
same,tube area decrease,[18],0.5% (inactive)
same,GLP1 secretion stimulation,[19],-1.2% (inactive)
same,inhibition of viability,[20],18.5% (inactive)
same,viability decrease (inhibition),[21],26% (inactive)
same,viability decrease (inhibition),[22],-7.7% (inactive)
CC(C)(C)c1ccc(Oc2nccc(-c3c(-c4ccc(F)cc4)ncn3C3CCNCC3)n2)cc1,liver cell % of control,[1],81.4%
same,parasite % of control,[1],76.7% (inactive)
same,percent of negative control (+Dex),[2],106% (inactive)
same,z-score,[2],0.75
same,z-score,[5],0.215 (inactive)
same,z-score,[6],-0.618 (inactive)
same,fraction signal,[4],0 (inactive)
same,z-score,[7]; [23],-0.424 (inactive)
same,z-score,[7]; [24],0.0471
Fc1ccc(-c2ncn(C3CCNCC3)c2-c2ccnc(Oc3cccc(C(F)(F)F)c3)n2)cc1,liver cell % of control,[1],97%
same,parasite % of control,[1],156% (inactive)
same,percent of negative control (+Dex),[2],97% (inactive)
same,z-score,[2],0.355
same,z-score,[5],0.19 (inactive)
same,z-score,[6],-0.64 (inactive)
same,fraction signal,[4],0.0045 (inactive)
same,z-score,[7]; [23],-0.429 (inactive)
same,z-score,[7]; [24],-0.412
NS(=O)(=O)c1ccc(N2CCCCS2(=O)=O)cc1,nuclear beta-catenin stimulation,[15]; at 10 µM,0.5% (inactive)
same,nuclear beta-catenin stimulation,"[15]; stimulation, at 2 µM",-0.6%
same,insulin secretion stimulation,[16],-0.3% (inactive)
same,viability decrease,[17],-15.7% (inactive)
same,tube area decrease,[18],5.1% (inactive)
same,GLP1 secretion stimulation,[19],-1.7% (inactive)
same,inhibition of viability,[20],-8.93% (inactive)
same,viability decrease (inhibition),[21],29% (inactive)
same,viability decrease (inhibition),[22],-6.9% (inactive)
Cc1cc(NS(=O)(=O)c2ccc(N)cc2)nc(C)n1,nuclear beta-catenin stimulation,[15]; at 10 µM,0.1% (inactive)
same,nuclear beta-catenin stimulation,"[15]; stimulation, at 2 µM",0.7%
same,insulin secretion stimulation,[16],-1.1% (inactive)
same,viability decrease,[17],0.6% (inactive)
same,tube area decrease,[18],-1.9% (inactive)
same,GLP1 secretion stimulation,[19],-0.1% (inactive)
same,inhibition of viability,[20],-10.6% (inactive)
same,viability decrease (inhibition),[21],55% (active)
same,viability decrease (inhibition),[22],29.8% (inactive)
O=C1NC(=O)C(c2ccccc2)=C1Nc1ccccc1,liver cell % of control,[1],106%
same,parasite % of control,[1],119% (inactive)
same,percent of negative control (+Dex),[2],99.5% (inactive)
same,z-score,[2],0.395
same,z-score,[5],0.425 (inactive)
same,z-score,[6],-0.099 (inactive)
same,fraction signal,[4],-0.014 (inactive)
same,z-score,[7]; [23],-0.614 (inactive)
same,z-score,[7]; [24],-0.425
C[C@H](N)C(=O)N[C@@H](C)C(=O)NC1[C@H]2CN(c3nc4c(cc3F)c(=O)c(C(=O)O)cn4-c3ccc(F)cc3F)C[C@@H]12 (some centres not stated),nuclear beta-catenin stimulation,[15]; at 10 µM,0.2% (inactive)
same,nuclear beta-catenin stimulation,"[15]; stimulation, at 2 µM",-2.1%
same,insulin secretion stimulation,[16],3.4% (inactive)
same,viability decrease,[17],80.7% (active)
same,tube area decrease,[18],1.8% (inactive)
same,GLP1 secretion stimulation,[19],0.7% (inactive)
same,inhibition of viability,[20],27.2% (inactive)
same,viability decrease (inhibition),[21],2.9% (inactive)
same,viability decrease (inhibition),[22],-9.3% (inactive)
